# The supplement of paper PMC3334620
# Over roughly 33,000 sequences, “E-score (-0.5 to 0.5)” has its median near -0.012; the highest 2% begin near 0.29. The sample holds the highest values, similar sequences and a random draw of the others, so the mix is not that of the screen.
# Molecular target: T1, Ybr033w (UniProt P38073)
# T1 sequence: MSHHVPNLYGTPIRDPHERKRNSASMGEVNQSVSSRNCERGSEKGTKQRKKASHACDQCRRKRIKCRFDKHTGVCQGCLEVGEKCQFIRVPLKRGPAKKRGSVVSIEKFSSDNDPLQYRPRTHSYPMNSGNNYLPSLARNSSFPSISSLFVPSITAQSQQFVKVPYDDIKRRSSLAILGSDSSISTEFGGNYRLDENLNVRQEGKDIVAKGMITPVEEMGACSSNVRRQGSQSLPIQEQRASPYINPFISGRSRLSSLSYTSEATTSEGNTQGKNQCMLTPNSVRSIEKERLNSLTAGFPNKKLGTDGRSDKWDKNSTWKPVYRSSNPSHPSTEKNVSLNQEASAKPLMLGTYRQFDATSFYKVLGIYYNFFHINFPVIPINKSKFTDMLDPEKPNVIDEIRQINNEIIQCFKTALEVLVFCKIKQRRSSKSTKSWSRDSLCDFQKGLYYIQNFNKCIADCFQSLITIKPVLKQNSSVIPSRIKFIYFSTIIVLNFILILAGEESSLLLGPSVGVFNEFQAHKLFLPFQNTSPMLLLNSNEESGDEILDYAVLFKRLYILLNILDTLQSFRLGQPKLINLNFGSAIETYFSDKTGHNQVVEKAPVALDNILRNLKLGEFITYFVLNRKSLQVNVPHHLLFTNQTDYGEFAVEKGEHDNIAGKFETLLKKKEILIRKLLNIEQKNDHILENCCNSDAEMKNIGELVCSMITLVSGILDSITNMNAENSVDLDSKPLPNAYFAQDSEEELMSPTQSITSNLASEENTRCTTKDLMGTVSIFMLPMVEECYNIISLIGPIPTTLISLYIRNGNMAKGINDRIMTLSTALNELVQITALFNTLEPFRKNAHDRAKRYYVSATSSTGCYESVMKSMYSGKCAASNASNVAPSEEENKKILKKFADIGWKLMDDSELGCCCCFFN
# Assay: PBM E-score (8-mer binding enrichment) (E-score (-0.5 to 0.5)); higher = stronger / more preferred TF binding
# Settings: protein concentration: 200 nM; construct: GST-full length
# Procedure: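 Universal 'all 10-mer' protein binding microarrays (Agilent AMADID 015681) probed with GST-tagged S. cerevisiae TFs (full-length or DBD) made by in vitro transcription/translation (PURExpress), about 100-200 nM. Bound TF was detected with fluorescent anti-GST. Each ungapped 8-mer (which stands for itself and its reverse complement) is scored by the PBM enrichment score (E-score), a modified Wilcoxon-Mann-Whitney statistic from -0.5 to +0.5, computed with the Universal PBM Analysis Suite. Scale: above 0.35 generally sequence-specific binding.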
row,Sequence,PBM E-score
1,GGCATATA,0.16
2,AGATAATA,0.219
3,ATGCACGA,-0.021
4,AACTGCTT,0.0101
5,GACAGATA,0.0702
6,AAAGATTA,0.203
7,CGTATTAA,0.108
8,CAAATTAA,0.212
9,AGAAATTC,0.178
10,ACCAAGTC,0.139
11,AGTGCTAC,-0.0555
12,GAAGTGAA,0.155
13,AATAAATC,0.263
14,ACTTTTAC,0.327
15,TCCCTACA,-0.0308
16,AATTGACC,0.0241
17,CTTGTGCC,-0.354
18,CCTGCCCG,-0.354
19,CCGAAATC,0.0136
20,ATTCCGAC,0.157
21,AATAAAGA,0.267
22,AATTAATG,0.273
23,GTAAAATA,0.269
24,TAATAAAA,0.365
25,GTCAAGAA,0.146
26,CAATATTG,0.199

row,Sequence,PBM E-score
1,AATCCAGC,0.0372
2,AAGTGAAT,0.239
3,AGCAGTCC,-0.182
4,ATTGTAGA,0.295
5,AATGATAA,0.192
6,AGAGACTA,-0.0151
7,CGTAATTC,0.0565
8,AGGAACAC,0.193
9,GAAGCGCC,-0.0866
10,AATTTTGT,0.215
11,GCTTAACA,0.0687
12,CCAGGTAG,-0.0963
13,AAGTTATG,0.206
14,GACAGAGA,-0.066
15,AACAAACT,0.341
16,CTTGAAAA,0.207
17,GTGTTTGA,0.191
18,ATTGGCTA,0.117
19,TGGAACCA,0.0554
20,CCAATTTA,0.203
21,ACGGAACC,-0.0347
22,AGTAGTAT,0.185
23,AACAAAAA,0.212
24,GGGATAGA,-0.196
25,CTTATATC,0.146
26,AGATAAAA,0.286

row,Sequence,PBM E-score
1,ATTCTTCC,0.471
2,GCAGTCCA,-0.029
3,CAACATCC,-0.07
4,GAGCTGTA,-0.11
5,AATCATCA,0.17
6,ATAAACAG,0.0706
7,CCTTAGCG,-0.178
8,ACGGGAGT,0.0679
9,CTTAAACA,0.104
10,CACACTAG,0.0753
11,GTTTTCAA,0.146
12,ATTTTCTG,0.0635
13,CAAGGTGA,-0.103
14,ACTAACGG,-0.0153
15,CCCACAAC,-0.108
16,AATAAAAT,0.304
17,ATCCCAAC,0.079
18,TTAAACAA,0.226
19,CCTGAGAC,-0.235
20,AGCTGGTA,-0.142
21,ACCATCTC,-0.0025
22,CCTAGATA,-0.0707
23,TGGAATAA,0.417
24,GATTGCAA,0.171
25,GATTATCC,0.396
26,GCCATTTA,-0.0426

row,Sequence,PBM E-score
1,AATTTCTA,0.209
2,CCGACTCC,-0.185
3,AGATAATG,0.181
4,ACATTAAA,0.225
5,ATACATAC,0.0684
6,AGTCTCAC,-0.0327
7,AATAATGA,0.247
8,ACTTTGGA,0.156
9,AAAGATAG,-0.0366
10,AGATATAG,0.171
11,AAGAATAT,0.149
12,AACGATGA,0.0671
13,ATACTTTA,0.23
14,CTAGAGCC,-0.0992
15,AGTAACTG,0.0214
16,AATAATGT,0.183
17,CTCATTTA,0.0742
18,ATGGAAAT,0.175
19,TAAGCTTA,0.102
20,CCGAAGGC,-0.11
21,GATAAAGC,0.159
22,AACCATAG,0.0244
23,GAGAACTA,0.101
24,AACTATAT,0.335
25,GGAATATA,0.291
26,GTAATAAA,0.198

row,Sequence,PBM E-score
1,GCATTAAA,0.147
2,ATAATCTC,0.293
3,CACCGACG,-0.0189
4,CTTTAATC,0.145
5,AAAATACT,0.301
6,GATTAAAC,0.17
7,GAATAAGC,0.189
8,GGACCAGA,-0.0563
9,AATCCACT,0.193
10,TATTCTGA,0.0151
11,ATAAAAAG,0.316
12,GTGTATTA,0.28
13,ACAAAGTC,0.0213
14,AAGTTATT,0.3
15,GATAAAAC,0.323
16,AGGAGCGG,-0.359
17,AATTACAA,0.107
18,AACAAGAT,0.221
19,CCTTTGCA,0.0151
20,CAGAGTGC,-0.126
21,CATTAACA,0.139
22,CACAATCG,0.0764
23,GAGAGATC,-0.00339
24,GTGATTTA,0.295
25,ACAGAAAT,0.137
26,AATTGATG,0.309

row,Sequence,PBM E-score
1,GATAAGTA,0.205
2,AAGTAATT,0.331
3,AGAGTAAA,0.0304
4,ATTATAAT,0.205
5,CATTGAAC,0.124
6,ATTTATCG,0.0834
7,AGTTTATA,0.215
8,ATTAATAG,0.373
9,CGACGGTA,-0.0307
10,CTTCGGAA,0.243
11,AAAGTTCC,0.132
12,ATCTTGCG,0.0267
13,GTGGAAAA,0.298
14,ATAAAGTA,0.306
15,CGATAATA,0.0851
16,TGTGGAAA,0.291
17,ACTAGCCA,0.0538
18,ATTAAGTG,0.167
19,ATTTTCCA,0.361
20,GAGCAAAA,0.0833
21,CCTGCACG,-0.159
22,GACATTCA,0.0222
23,GTTAATTA,0.266
24,ACACTCAC,0.0907
25,ATGCGGCA,-0.0591
26,ACAGAGTC,-0.176

row,Sequence,PBM E-score
1,GAAAAATC,0.381
2,CATTCTCC,0.0353
3,GACTGTTA,0.0926
4,ATTTTATA,0.309
5,ACTATATA,0.309
6,TAGGAACA,0.316
7,TTAAGGAA,0.218
8,ACTATATC,0.229
9,AAAAACAA,0.321
10,ATAACGAA,0.229
11,AGAATTCC,0.0767
12,ATAATTTC,0.314
13,GAAATTGA,0.289
14,ATAATTAG,0.272
15,CATTAAAA,0.319
16,CTGCGGTC,-0.262
17,ATAATCTG,0.117
18,TATTAAGA,0.168
19,AGGTAGGC,-0.147
20,GTTAATAA,0.329
